The values below come from PubChem BioAssay (NCI).

This is part of a sample that, as a whole, favours compounds with a hit. Of some 79,000 tested, about 15% had one in any assay. Calls of active or inactive are those of the source. Rule as the data show it: active = growth inhibition above about 70%; inactive = the rest.

The test can be described thus: NCI Yeast Anticancer Drug Screen. Data for the sgs1 mgt1 strain (AID 161).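 Also: 0% = growth of cultures given vehicle only.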 Conditions: S. cerevisiae sgs1 mgt1 strain, at 50.0 µM, hits give high values. The procedure:
Growth inhibition of yeast strains with defined genetic alterations is measured as a screen for potential anti-cancer activity. Selected strains with alterations in DNA damage repair or cell cycle control were exposed to compounds and growth inhibition was measured relative to vehicle treated controls. The strain used in this assay is sgs1 mgt1
As to `O=[N+]([O-])c1ccc(-c2csc(NCC3CCCO3)n2)cc1` (stereo not given), the growth inhibition was 49.9% (inactive). As for `CN(C)c1ccc(S(=O)(=O)c2ccc3nc(N)nc(N)c3c2)cc1`, the figure is 5.45% (inactive); as for `CCc1ccc(NC(=O)c2cc(OC)c(OC)c(OC)c2)cc1`, 2.6% (inactive); as for `C/C=C1\CN2CCc3c([nH]c4ccccc34)C2CC1CCO` (stereo not given), -5.4% (inactive). The same measure for `CN(CC(=O)C(O)C(O)C(O)CO)c1ccccc1` (stereo not given): -7.6% (inactive); for `CCc1c(C#N)c(=O)[nH]c(=O)n1CCN1CCN(C(=O)NCCCCCCNC(=O)N2CCN(CCn3c(CC)c(C#N)c(=O)[nH]c3=O)CC2)CC1`: -14.4% (inactive); for `COC1/C=C/OC2(C)Oc3c(C)c(O)c4c(O)c(c(/C=N/N(C)c5ccc([N+](=O)[O-])cc5[N+](=O)[O-])c(O)c4c3C2=O)NC(=O)C(C)=C/C=C/C(C)C(O)C(C)C(O)C(C)C(OC(C)=O)C1C` (stereo not given): 31.5% (inactive). As for `O=S(=O)([O-])[O-].O=c1[nH]cnc2[nH]ncc12.O=c1[nH]cnc2[nH]ncc12.[Cu+2]`, the figure is -47.2% (inactive); as for `CC(C)CC1CC(=O)C(=O)C(CC(C)C)C1` (stereo not given), 3.45% (inactive). Consider `Cc1cccc(C)c1C1=NCCN1`, for which the growth inhibition was -8.95% (inactive).

Turning to `O=C(Nc1ccc2ccccc2c1)c1ccc(Cl)c(Cl)c1`, the growth inhibition was 24.9% (inactive). As for `CNC1C(CO)OC(n2cnc3c(N)ncnc32)C1O` (stereo not given), the figure is 3.75% (inactive); as for `CN(N)C(=O)Nc1ccc([N+](=O)[O-])cc1`, -2.7% (inactive); as for `Cc1ccc(N=Nc2c(O)ccc3n[nH]nc23)cc1`, 31.9% (inactive). As for `Oc1ccc(N=Nc2ccccc2)c(O)c1`, the figure is 43.5% (inactive); as for `CC(C)(C=O)OC(=O)c1cc([N+](=O)[O-])cc([N+](=O)[O-])c1`, 27.4% (inactive).

Turning to `C/C(=N\OC(=O)c1c(-c2c(Cl)cccc2Cl)noc1C)c1ccccc1O`, the growth inhibition is -1.6% (inactive). As for `CC1(C)CC(N(CCO)CCO)CC(C)(C)N1O`, the growth inhibition was 11.4% (inactive). Take `CCC1OC(=O)C(C)C(OC2CC(C)(O)C(O)C(C)O2)C(C)C(O)C(C)(O)CC(C)C(=O)C(C)C(O)C1C` (stereo not given): the growth inhibition is 0.5% (inactive).

Take `CCCCCCCCCCCCn1[nH]c(C)c(C(=S)SCCCCCCCC)c1=O`: the growth inhibition was -0.9% (inactive). As for `O=C(CC(=O)c1ccccc1)CC(=O)c1ccc(C(=O)CC(=O)CC(=O)c2ccccc2)cc1`, the figure is 30.9% (inactive); as for `Nc1nc(N)nc(CCC(Br)(Br)Br)n1`, 30.8% (inactive); as for `CCOc1ccc(C2=C/C(=C/c3cccs3)C(=O)O2)cc1`, -1.15% (inactive). For the molecule `Nc1nc(-c2ccccc2)c(N=Nc2ccc([N+](=O)[O-])cc2Cl)s1`, the growth inhibition is 4.4% (inactive). The same measure for `CCCC(=O)c1ccccc1`: 19.9% (inactive).

Regarding `CSC(/C=C/c1ccccc1)=Nc1ccccc1`, the growth inhibition is -0.9% (inactive). The same measure for `Brc1cccc(C2SCc3nc4ccccc4n32)c1` (stereo not given): 37.2% (inactive); for `COc1ccc(-c2cc(-c3ccc(C)cc3)n(C3OC(COC(C)=O)C(OC(C)=O)C(OC(C)=O)C3OC(C)=O)c(=S)c2C#N)cc1` (stereo not given): -10.3% (inactive). As for `O=C(c1ccncc1)C(C(c1ccccc1)N1CCOCC1)N1CCOCC1` (stereo not given), the figure is 34% (inactive); as for `Cc1ccc(-n2nnc(-c3ccc(Cl)c(Cl)c3)n2)cc1`, -4.45% (inactive). For the molecule `CCC/C(CC)=N\Nc1ccc([N+](=O)[O-])cc1[N+](=O)[O-]`, the growth inhibition is -2.35% (inactive). The same measure for `COC(=O)/C=C/C=C/C(=O)OC`: -2.6% (inactive).

Take `C/C=C/c1nc2ccccc2[nH]1`: the growth inhibition is -3% (inactive).

For the molecule `O=S(=O)(O)c1cccc2c(O)cccc12`, the growth inhibition is 5.65% (inactive). As for `O=S(=O)(/C=C/S(=O)(=O)c1ccccc1)c1ccccc1`, the figure is 98.8% (active); as for `CC(C)(C)C(=O)C(C(=O)c1ccccc1)C(=O)C(C)(C)C`, 19.9% (inactive). The same measure for `CN1CCC(O)(C(C)(C)C)CC1`: 3.65% (inactive); for `COC(=O)C(=O)C(C)C(=O)C(C)c1nc(NC(=O)Nc2ccc(Cl)cc2)n[nH]1` (stereo not given): 3% (inactive); for `N#CC(C#N)=CN1CCCC1`: -6.45% (inactive). As for `CC(=O)N1C(=O)NC(=O)C1(C)C`, the growth inhibition is 6.65% (inactive).
